Where a name gives a salt, the structure may show the parent alone.
test system: HeLa; test: nuclear count per well, robust Z-score vs DMSO; higher = more cells (less toxicity); details: 10 µM; 6 h
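Further: Hoechst-stained nuclei counted by automated confocal imaging of four fields per well in 384-well plates, with the robust Z-score based on the per-plate DMSO median and robust SD.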

| Compound | nuclear count per well |
| --- | --- |
| C#C[C@]1(O)CC[C@H]2[C@@H]3CCC4=Cc5oncc5C[C@]4(C)[C@H]3CC[C@@]21C [Danazol] | -0.75 |
| O=c1cc(-c2cccc3c2Sc2ccccc2S3)oc(N2CCOCC2)c1 | 1.91 |
| Cc1cn[nH]c1 [Fomepizole] | 0.665 |
| Cc1cnc(NC(=O)C2=C(O)c3ccccc3S(=O)(=O)N2C)s1 [Meloxicam] | -0.357 |
| Nc1ccc(C(=O)O)c(O)c1 [4-Aminosalicylic Acid] | 0.704 |
| CCCCCCCCCCCCCCCC(=O)N[C@H](CN1CCOCC1)[C@H](O)c1ccccc1 (racemic) | 0.169 |
| Cc1ccc(O)c([C@H](CCN(C(C)C)C(C)C)c2ccccc2)c1 [Tolterodine Tartrate] | 0.854 |
| CC/C=C\C/C=C\C/C=C\CCCCCCCCCCCC(=O)O [Docosatrienoic acid (22:3 n-3)] | 0.183 |
| CCCNC(C)C(=O)Nc1c(C)csc1C(=O)OC (stereo not given) | -0.629 |
| Clc1ccc2c(c1)CCc1cccnc1C2=C1CCNCC1 [Desloratadine] | 0.226 |
| CC1(C)CCC(C)(C)c2cc(C(=O)Nc3ccc(C(=O)O)cc3)ccc21 | 1.49 |
| OC(CCN1CCCCC1)(c1ccccc1)C1CC2C=CC1C2 (stereo not given) | 0.74 |
| Cc1nc2n(c(=O)c1CCN1CCC(c3noc4cc(F)ccc34)CC1)CCCC2O (stereo not given) [Paliperidone] | 0.57 |
| COc1cc2nc(N3CCN(C(=O)C4COc5ccccc5O4)CC3)nc(N)c2cc1OC (stereo not given) [Doxazosin Mesylate] | 0.467 |
| C[C@@](Cc1ccc(O)c(O)c1)(NN)C(=O)O [Carbidopa] | 0.643 |
| O=C1NC(=O)/C(=C\c2ccc3nccnc3c2)S1 | 0.336 |
| CO[C@H]1/C=C/O[C@@]2(C)Oc3c(C)c(O)c4c(O)c(c(/C=N/N5CCN(C6CCCC6)CC5)c(O)c4c3C2=O)NC(=O)/C(C)=C\C=C\[C@H](C)[C@H](O)[C@@H](C)[C@@H](O)[C@@H](C)[C@H](OC(C)=O)[C@@H]1C [Rifapentine] | -0.199 |
| CC(C)/N=c1\cc2n(-c3ccc(Cl)cc3)c3ccccc3nc-2cc1Nc1ccc(Cl)cc1 [Clofazimine] | -0.182 |
| C[C@H](Cn1cnc2c(N)ncnc21)OCP(=O)(O)O [Tenofovir] | 0.802 |
| CSc1ccc2c(c1)N(CCC1CCCCN1C)c1ccccc1S2 (stereo not given) [Thioridazine hydrochloride] | 0.72 |

| Compound | nuclear count per well |
| --- | --- |
| Nc1nc(/C(=C/CC(=O)O)C(=O)N[C@@H]2C(=O)N3C(C(=O)O)=CCS[C@H]23)cs1 [Ceftibuten] | 0.975 |
| C[C@@H]1O[C@@H]1P(=O)(O)O [Fosfomycin Calcium] | -0.0673 |
| COc1ccccc1Oc1c(NS(=O)(=O)c2ccc(C(C)(C)C)cc2)nc(-c2ncccn2)nc1OCCO [Bosentan] | 0.146 |
| Cn1cnc(N)c2ncnc1-2 [3-Methyladenine] | 0.106 |
| COc1cc(/C=C/C(=O)CC(=O)/C=C/c2ccc(O)c(OC)c2)ccc1O [Curcumin] | -1.34 |
| CC1(C)O[C@@H]2C[C@H]3[C@@H]4C[C@H](F)C5=CC(=O)C=C[C@]5(C)[C@@]4(F)[C@@H](O)C[C@]3(C)[C@]2(C(=O)CO)O1 [Fluocinolone Acetonide] | 1.01 |
| COCCOC(=O)C1=C(C)NC(C)=C(C(=O)OC(C)C)C1c1cccc([N+](=O)[O-])c1 (stereo not given) [Nimodipine] | 0.889 |
| CO[C@H]1C[C@@H]2CC[C@@H](C)[C@@](O)(O2)C(=O)C(=O)N2CCCC[C@H]2C(=O)O[C@H]([C@H](C)C[C@@H]2CC[C@@H](OCCO)[C@H](OC)C2)CC(=O)[C@H](C)/C=C(\C)[C@@H](O)[C@@H](OC)C(=O)[C@H](C)C[C@H](C)/C=C/C=C/C=C/1C [Everolimus] | -0.691 |
| CCC(=O)O[C@]1(C(=O)SCF)[C@H](C)C[C@H]2[C@@H]3C[C@H](F)C4=CC(=O)C=C[C@]4(C)[C@@]3(F)[C@@H](O)C[C@@]21C [Fluticasone Propionate] | 0.295 |
| Oc1cc(O)cc(/C=C/c2ccc(O)c(O)c2)c1 [Piceatannol] | -0.0133 |
| COc1ccc2c(c1)c(C1=C(c3c[nH]c4ccccc34)C(=O)NC1=O)cn2CCCN(C)C | -1.12 |
| Nc1nc(F)nc2c1ncn2[C@@H]1O[C@H](COP(=O)(O)O)[C@@H](O)[C@@H]1O [Fludarabine Phosphate] | -0.316 |
| O=c1oc2ccccc2c(O)c1Cc1c(O)c2ccccc2oc1=O [Dicumarol] | 0.274 |
| Clc1ccc(C(c2ccccc2Cl)C(Cl)Cl)cc1 (stereo not given) [Mitotane] | -0.735 |
| CO[C@@]1(NC(=O)C2SC(=C(C(N)=O)C(=O)O)S2)C(=O)N2C(C(=O)O)=C(CSc3nnnn3C)CS[C@@H]21 (stereo not given in full) [Cefotetan Disodium] | -0.393 |
| Cc1ccc(NC(=O)c2ccc(CN3CCN(C)CC3)cc2)cc1Nc1nccc(-c2cccnc2)n1 [Imatinib mesylate] | 1.11 |
| CC(=O)NCCCS(=O)(=O)O [Acamprosate] | 0.283 |
| COc1ccc(-c2ccc3c(N4CCOC[C@@H]4C)nc(N4CCOC[C@@H]4C)nc3n2)cc1CO | -0.688 |
| CC1(C)S[C@@H]2[C@H](NC(=O)[C@H](N)c3ccc(O)cc3)C(=O)N2[C@H]1C(=O)O [Amoxicillin] | -0.996 |
| Nc1ccc2c3c(cccc13)C(=O)NC2=O [4-Amino-1,8-naphthalimide] | 1.52 |

Reference: the supplement of paper PMC9844399
